# Most compounds without a hit are left out; they make up all but 8% or so of the library.
# SARS PLpro yeast – qHTS of Yeast-based Assay for SARS-CoV PLP. S. cerevisiae expressing SARS-CoV PLpro, growth rescue. Potency, µM (titrated, usually from 32.9 µM), most hits filed as activators. 330,000 compounds, 0.19% hits. AID 485353, 2010; calls by dose curve; note: nearly all actives have a fitted effect of over 55% in size
# FMDV inh – High Throughput Screening for Foot and Mouth Disease Virus Antivirals; FMDV antiviral cell-based qHTS; Potency, µM (highest dose often 57.9 µM), actives largely listed as inhibitors; 410,000 compounds, 1.2% hits; calls by dose curve; tested in HEK293T cells; note: read-out not given here; nearly all actives have a fitted effect of over 45% in size
# HCV inhibitor – qHTS Assay for Inhibitors of Hepatitis C Virus (HCV); 340,000 compounds, 3.4% hits; AID 651820, 2012; Potency, µM (doses to about 41.8 µM), most hits filed as inhibitors; Huh7.5.1 HCVcc-Cre infection, luciferase reporter, 44 h; active = well fitted inhibition curve with a large enough effect; inconclusive = small, poorly fitted or top-dose-only effect, or another doubt; inactive = no such curve, though single readings can be large or run the other way
#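 Cells seeded at 1,000/well and cultured 4 h, then compounds added followed by HCVcc-Cre virus (~0.5 moi). After 44 h further culture, luciferase substrate was added, plates held 15 min at room temperature, and luminescence read for 15 sec.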
# MARV entry inh – qHTS for inhibitors of binding or entry into cells for Marburg Virus. Marburg virus pseudotyped entry inhibition, cell reporter. Potency, µM (series often up to 37.8 µM), usual class: inhibitors. 300,000 compounds, 1.8% hits; calls by dose curve; tested in HEK293 cells
# Lassa entry inh – qHTS for Inhibitors of binding or entry into cells for Lassa Virus | Lassa virus pseudotype entry inhibition, cell reporter | Potency, µM (doses to about 37.9 µM), hits mostly inhibitors | 300,000 compounds, 1.2% hits; calls by dose curve; tested in HEK293 cells; note: nearly all actives have a fitted effect of over 50% in size
# HCMV antiviral – qHTS Assay for inhibitors of the human cytomegalovirus (HCMV); activity change, negative = inhibition, % at 57.5 µM; HFF cells, HCMV-luciferase reporter, 72 h; hits give low values; 410,000 compounds, 4.5% hits; in the data active = activity change below about -60%; inconclusive = no clear call, values can overlap the other calls; inactive = above about -39%
#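 HFF cells seeded 16 h at 37C, treated with compounds, infected with luciferase-reporter HCMV at MOI 1 PFU/cell; luciferase read at 72 h post infection, normalized to buffer-only and Salinomycin controls.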
# A number is an active result; - = inactive; ? = inconclusive; . = not tested or not shown; + = active, no number.
SMILES,SARS PLpro yeast,FMDV inh,HCV inhibitor,MARV entry inh,Lassa entry inh,HCMV antiviral
Cc1c(C(=O)N(Cc2ccc(N(C)C)cc2)CC2CCCO2)oc2ccc(Br)cc12 (stereo not drawn),.,-,.,?,?,-
Cc1ccc(NC(=O)c2c(Nc3ccccc3C)sc(C(=O)c3ccccc3)c2N)cc1,.,?,.,.,?,-
COc1ccccc1Cc1nc2ccccc2nc1SCC(=O)N1CCC(C)CC1,.,-,.,.,-,?
CCOC(=O)C1(CCOc2ccccc2)CCN(Cc2cccn2-c2ncccn2)CC1,-,-,-,8.9µM,?,-
O=C(C=Cc1ccccc1)c1ccccc1O,.,.,.,?,-,.
Cc1ccc(/C=C/c2ccc3cccc(O)c3n2)s1,-,-,?,?,?,-
Cc1ccc(S(=O)(=O)N2[C@@H](Cc3ccccc3)CO[C@H]2CC(=O)c2cccs2)cc1,.,-,.,.,.,-
CC(C)c1ccc(S(=O)(=O)c2cn(CC(=O)Nc3ccc(F)cc3)c3ccccc3c2=O)cc1,.,-,.,-,-,-107
Cc1cc(Br)c(OCc2ccc(C(=O)N/N=C/c3ccc[nH]3)cc2)c(Br)c1,-,?,-,.,.,+
COc1ccc(CC2(CO)CCN(Cc3cnn(-c4ccccc4)c3)CC2)cc1,-,?,?,?,-,-
O=C(Nc1ccc(C(=O)c2ccccc2)cc1)c1ccccc1,-,-,2.82µM,?,?,-
CCCCCc1c(-c2ccc(OC)cc2)ncn1CCc1ccccc1OC,.,22µM,.,.,.,-94
COc1ccc(CC2(CO)CCN(Cc3cnn(-c4ccc(F)cc4)c3)CC2)cc1,-,?,10µM,.,.,-
OC(C#Cc1ccccn1)c1cccs1 (stereo not drawn),-,-,?,?,-,-62.2
Cc1ccc(Cn2c(=O)c3c(nc4n3CCN4c3cc(C)cc(C)c3)n(C)c2=O)cc1,.,-,.,.,-,?
COc1ccc(-n2nnc3c(=O)n(Cc4cc(C)ccc4C)cnc32)cc1,-,-,?,-,1.2µM,-
COc1ccc(NC(=O)Cn2c(C)cc(=O)c3ccccc32)cc1,-,?,7.1µM,?,?,-80
Cc1ccc(C(OCC(O)CNCc2ccc(F)cc2)c2ccccc2)cc1 (stereo not drawn),-,?,8.91µM,.,.,-102.0
O=C1N(Cc2cccnc2)C[C@@H]2C[C@@H](c3cccc(OC4CCCC4)c3)N3CCC[C@@]123,-,-,13µM,-,-,?
O=c1c(-c2cccs2)cc(-n2c(=O)[nH]c3ccccc32)cn1-c1ccccc1,.,.,.,.,.,-
CC(=O)N(/N=C1\Sc2ccccc2C1=O)c1ccc(C)cc1C,-,?,-,?,10µM,-86
COC(=O)CCn1cnc2onc(-c3cc(F)cc(F)c3)c2c1=O,.,-,.,-,-,-
CCOc1ccc(S(=O)(=O)Nc2cccc(OC)c2)c2cccnc12,.,-,.,-,-,-
COc1ccccc1CNC(=O)c1cc2c(-c3ccc(Cl)cc3)nn(C)c2s1,.,-,.,-,-,-
O=C(Cn1cc(C(=O)c2ccco2)c2ccccc21)Nc1ccccc1F,-,-,-,-,-,-74.7
SMILES,SARS PLpro yeast,FMDV inh,HCV inhibitor,MARV entry inh,Lassa entry inh,HCMV antiviral
COc1cc(C(=O)NCC(c2cccs2)N2CCOCC2)cc(Br)c1OCc1ccccc1 (stereo not drawn),-,-,10µM,.,.,-
CCOc1ccc(C2c3c(oc4ccccc4c3=O)C(=O)N2Cc2ccc3c(c2)OCO3)cc1 (stereo not drawn),.,-,.,?,-,-
O=S(=O)(c1ccc(-c2csc(Nc3ccc(Br)cc3)n2)cc1)N1CCCC1,-,?,?,-,-,-73
Cc1nc2ccccc2nc(C)c1=NOCc1cccc(F)c1,-,?,-,?,2.8µM,?
COc1cc(/C=C(\C#N)c2nc3ccccc3c(=O)[nH]2)cc(OC)c1OC,.,-,.,.,-,-
O=C(COc1ccc(Br)cc1)Nc1ccc(S(=O)(=O)Nc2ccccn2)cc1,-,-,-,-,-,-70
CCOc1cccc(N2C(=O)/C(=C/c3ccco3)C(=O)NC2=S)c1,-,-,-,.,.,-
CN(C(=S)Oc1ccc(C(=O)Nc2ccccc2)cc1)c1ccccc1,-,-,?,?,?,-67.2
CCc1cccc(C)c1NC(=O)c1cc(S(=O)(=O)N(C)Cc2ccccc2)ccc1F,.,?,.,.,-,?
CN(CC(=O)Nc1cccc(S(=O)(=O)N2CCCC2)c1)CC(=O)Nc1ccc(Cl)c(C(F)(F)F)c1,-,-,18µM,?,?,-64
O=C(C1CC(c2ccc(F)cc2)=NO1)N1CCCc2ccccc21 (stereo not drawn),-,-,-,?,-,-
O=C(COc1ccccc1)Nc1c(C(=O)N2CCC(N3CCCCC3)CC2)oc2ccccc12,-,-,-,.,.,-70
COc1ccc(C(=O)N2CCCC(c3ccccc3)C2)cc1 (stereo not drawn),-,-,-,?,4.5µM,-
C=CCN(c1nc(C)c(Br)c(OC)n1)S(=O)(=O)c1ccc(C)cc1,-,-,-,.,.,-
Cc1cc(-c2ccccc2)cc(-c2ccccc2)[n+]1CCc1ccccc1,-,20µM,?,.,.,-98
CC1=C(c2ccc(Cl)cc2)S(=O)(=O)N=C1N1CCC(C(=O)NCCc2ccco2)CC1,.,-,.,.,?,-
C=Cc1ccc(Cn2c(C)c(C(=O)NCc3ccc(C#N)cc3)sc2=O)cc1,.,?,.,.,.,-60
CC(=O)c1c(C)[nH]c(C(=O)OCc2ccc([N+](=O)[O-])cc2)c1C,-,-,5.62µM,-,-,-
O=C(NC1CCc2ccccc21)c1cc(COc2cncc(Cl)c2)on1 (stereo not drawn),-,-,13µM,-,?,-
Cc1cccc(Cn2c(SCc3ccc(C(=O)NC4CCCC4)cc3)nc3cccnc32)c1,.,-,.,.,?,-
O=C(CSc1nc2ccccc2c(=O)n1CCCN1CCOCC1)Nc1ccc(F)c(Cl)c1,-,?,1.8µM,.,.,-
CCN(CC(O)Cn1c2ccccc2c2ccccc21)S(=O)(=O)c1ccc(F)cc1 (stereo not drawn),-,28.2µM,?,?,-,-
CCCCC(=O)Nc1ccc2c(c1)oc1ccccc12,-,-,?,-,?,-
O=C(Nc1ccc(N2CCCC2)cc1)c1cccc(Cl)c1Cl,-,-,?,-,-,-80
CCOc1ccc(C(=O)c2cn(CC(=O)Nc3ccc4c(c3)OCCO4)c3ccc(F)cc3c2=O)cc1,.,-,.,?,-,-
Cc1cnn(-c2nc(-c3ccccc3)cc(-c3ccccc3)n2)c1,-,-,7.94µM,?,-,?
CCN1CCc2c(OCC(=O)N3N=C(c4cccs4)CC3c3ccc(F)cc3)cccc2C1=O (stereo not drawn),-,-,10µM,?,11µM,-
Cc1ccc(NC(=O)/C=C\C(=O)N(c2ccc(C(C)C)cc2)C(C(=O)NCc2ccco2)c2ccc(Cl)cc2)cc1 (stereo not drawn),.,-,.,.,?,-76
CC(=O)c1c(C)[nH]c(C(=O)OCC(=O)Nc2ccc(Cl)c(S(=O)(=O)N(C)C)c2)c1C,-,28µM,4µM,.,.,-
Cc1ccc(S(=O)(=O)N2CCCCC2)cc1NC(=O)COC(=O)C1CC1,.,-,.,.,.,-

# Screening data from PubChem.
